The record followed here is PubChem BioAssay (NCATS).

The nature of assay [1]: Viability qHTS for spleen associated tyrosine kinase inhibitor (SYKi) drug resistant MV4-11 cells (AID 1963824). Also: nearly all actives have a fitted effect of over 35% in size. Summed up: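 SYK-inhibitor-resistant MV4-11 AML cells were seeded at 500 per well onto compound and cultured 72 hours (37 °C, 5% CO2). CellTiter-Glo was then added, and after 10 min at room temperature, luminescence gave viability.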
For orientation: qHTS replaces the single test concentration by a dilution series.

The nature of assay [2]: Cellular viability qHTS for adrenocortical cancer (ACC) cell line SW-13 (AID 1963989). Also: nearly all actives have a fitted effect of over 65% in size.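 As to activity (max response): cells grown in serum-free medium with ITS supplement; % is scaled to controls: 0 for no effect and ±100 for the full control effect.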 The settings on record: SW-13 ACC cells viability, CellTiter-Glo, 48 h; activity (max response): hits give low values. An outline of the steps:
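48 h treatment, SW-13 in ITS/DMEM serum-free; doses up to 46 uM; readout CellTiter-Glo luminescence; curve fit four-parameter logistic.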

Assay [3] can be described thus: Cellular viability qHTS for adrenocortical cancer (ACC) cell line NCI-H295R (AID 1963990). Also: nearly all actives have a fitted effect of over 60% in size. An outline of the steps:
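Compound titrations (up to 46 uM final) are applied to NCI-H295R cultures for 48 h at 37C. Viable cell number is estimated by CellTiter-Glo signal, normalised to DMSO and doxorubicin controls.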

Inconclusive results are not listed. Values without a mark were called inactive. Active and inactive are the calls of the source. Calls follow the shape of the dose curve; as a rule, active = well fitted curve in the direction sought with a large enough effect; inconclusive = small, poorly fitted or top-dose-only effect, or another doubt; inactive = no such curve, though single readings can be large; an effect the other way counts as inactive or inconclusive.
Potency is read from the fitted curve at half-maximal effect.

As for `Cc1ccccc1-n1nc(-c2c(-c3ccc(F)cc3)nn3c2NC[C@@H](CO)C3)ccc1=O`, the Potency in assay [1] was 2.91 µM (active). For the same molecule, the activity (max response) in assay [2] is 12.4%. The Potency entry in assay [3] is “inactive”.
With `C/C(=C\c1csc(C)n1)[C@@H]1C[C@@H]2O[C@]2(C)CCC[C@H](C)[C@H](O)[C@@H](C)C(=O)C(C)(C)[C@@H](O)CC(=O)N1`, the Potency was 0.0132 µM (active) in assay [1], 3.16 µM (active) in assay [2] and 8.91 µM (active) in assay [3].
For `COc1ccc(C(=O)c2ccccc2O)c(O)c1`, the Potency in assay [1] was 9.44 µM (active). In assay [2], the activity (max response) was 11.3%. The Potency entry in assay [3] was “inactive”.
